Screening data (PubChem)
Tg IFNy HTS = T. gondii growth inhibition with IFN-gamma, primary screen, cell-based; 69,000 tested, 3.8% active; activity change, negative = inhibition, % (concentration not given with the values); Toxoplasma gondii growth in IFN-gamma-treated host cells; hits give low values; in the data active means activity change below about -70%, passing the limit was not always enough;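 further: host cells are HeLa cells infected with Toxoplasma gondii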
Active calls of the source: *; i = inactive. Shown is part of a subset that was picked to be rich in hits.

SMILES | Tg IFNy HTS
OCC1(CCc2ccccc2)CCN(c2nccc(N3CCC(O)C3)n2)CC1 (stereo not drawn) | -13
CC(=O)Oc1cc2c(c(C)c1OC(C)=O)CC=C1[C@@]2(C)CC[C@@]2(C)C3C[C@](C)(C(=O)O)CC[C@]3(C)CC[C@]12C (stereo partly drawn) | -81*
N#Cc1ccc(-c2ccc3c(c2)[C@@H]2[C@@H](CCN2C(=O)C2CCCCC2)[C@@H](CO)N3)cc1 | -63
COc1ccc(S(=O)(=O)N2CCc3nc(-c4ccccc4)sc3C2)cc1 | -20
CC(=O)NC1CCc2ccc(S(=O)(=O)NCCN3CCC(C)CC3)cc21 (stereo not drawn) | 9
COc1ccc(C(=O)N2CCC(c3nc(C(=O)N4CCCC4)c(C)o3)CC2)cc1OC | 41
CCc1nc(-c2c(-c3ccccc3)ncn2CCCO)c(C)[nH]1 | 3
COc1ccc(CNC(=O)c2nc(Nc3ccc(C)cc3)c3ccccc3n2)cc1 | -29
CN(C)c1ccc(NC(=O)c2cccs2)cc1 | 38
COc1ccccc1CNC(=O)CCC1N=C2c3ccccc3N=C(SCc3ccccc3F)N2C1=O (stereo not drawn) | -7
Cc1cc(C)c(NC(=O)C(=O)NCCc2sc(-c3cccc(F)c3)nc2C)c(C)c1 | 27
C=CCOCC1c2nnn(C)c2CCN1S(=O)(=O)c1cn(C)cn1 (stereo not drawn) | 7
N#Cc1cc2c(c3c1CCc1ccccc1-3)-c1ccccc1CC2 | -80*
Cc1oc(-c2ccc(NC(=O)c3ccc(F)cc3)cc2)nc1Cn1cccn1 | 23
CC(C)CC(NC(=O)c1cccn(C)c1=O)c1nnc2n1CCNCC2 (stereo not drawn) | -2
C[C@@H]1CN([C@@H](C)CO)C(=O)c2c(c3ccccc3n2C)-c2ccccc2CO[C@@H]1CN(C)C | -18
Cc1cccc(-c2cc3nc4c(c(=O)n3[nH]2)CCC4)c1 | -100*
Cc1ncccc1Oc1ncnc(N2Cc3cnn(CCO)c3C2)c1C | 0
O=C(CCCOc1ccc(Cl)cc1Cl)NCc1ccccn1 | 13
CN(C)C(=O)COCC1COCCC12CCN(S(C)(=O)=O)CC2 (stereo not drawn) | -1
Cc1cccc(-c2nc(CCNC(=O)c3cccc4ccccc34)cs2)c1 | i
O=S(=O)(c1ccc2ccccc2c1)N1CCC2(CC1)Nc1ccccc1-n1cccc12 | 40
COc1ccc(-c2nc(NC3CCCCCC3)c3ccccc3n2)cc1 | -52
CCN1c2cc(C)ccc2-n2cccc2C12CCN(C(=O)Nc1ccc(Br)cc1)CC2 | 148
Cc1ccc(NC(=O)CN2C(=O)CCc3cc(S(=O)(=O)N4CCCCC4C)ccc32)cc1F (stereo not drawn) | -47
SMILES | Tg IFNy HTS
CCc1ccc(-c2noc(-c3c(O)c4ccccc4[nH]c3=O)n2)cc1 | 33
N#Cc1ccccc1-c1ccccc1C#N | 60
Cc1cc(F)ccc1NC(=O)c1c(O)c2cccnc2n(-c2cccc(F)c2)c1=O | -91*
FC(F)(F)c1ccc(Oc2ncnc3c(-c4ccccc4)c(C(F)(F)F)sc23)cc1 | -71*
COc1ccc(NC(=O)CN2CCC3(CC2)N=C(c2ccc(F)cc2)C(=O)N3)cc1 | 25
Cc1c(CN(C)C(=O)CCn2c(C)cccc2=O)[nH]c2ccccc12 | -1
CCOc1ccc(-c2cnc(-c3nccn3CC)[nH]2)cc1OCC | -81*
COc1ccc(-c2nc(C)c(CCNC(=O)c3cccc(Cl)c3)s2)cc1OC | i
CCCc1c(-c2ccccc2)nc2[nH]c3ccccc3n2c1=O | 171
Cc1oc(-c2ccc(C(=O)NCCN3CCCC3)cc2)nc1CN1CCN(c2ccccc2)CC1 | -76*
O=S(=O)(Nc1ccc(Oc2ncnc3cc(Cl)ccc23)nc1)c1cccs1 | 10
CNC(=O)c1ccc(-c2ccc(CNC(=O)COC)cc2)nc1C | -74*
COc1cccc(S(=O)(=O)Nc2ccc3c(c2)C(=O)N(C)C[C@H](OC)[C@H](C)CN(Cc2ccccc2F)[C@@H](C)CO3)c1 | -45
O=S(=O)(NCCc1csc(-c2ccc(Cl)cc2)n1)c1ccc(F)cc1 | -30
COc1c(C)cc(-c2ccc(CN)s2)cc1C | 135
Cc1csc(-c2[nH]ncc2-c2ccsc2)n1 | -2
COc1ccc(-c2c(C)c3ccc(OCC(C)=O)cc3oc2=O)cc1 | 202
CC1CNC(=O)CCN1C(=O)Cc1ccc(O)c(Cl)c1 (stereo not drawn) | -4
CCOc1cccc(-c2noc(-c3nnn(Cc4nc(-c5ccccc5OC)oc4C)c3C)n2)c1 | 12
CC(=O)N1CCC2O[C@H](COCc3csc(C)n3)CCC21 (stereo partly drawn) | -48
O=C(c1ccccc1-c1ncn[nH]1)N1CC(c2cccnc2)C1 | -39
CCn1nnnc1SCC(=O)N1c2ccccc2Sc2ccccc21 | -11
COc1ccc(OC)c(CNC(=O)c2nc(Nc3cccc(C)c3)c3ccccc3n2)c1 | -74*
COC(=O)C1(Cc2ccccc2F)NC(=O)CC2CCC1N2Cc1ccccc1 (stereo not drawn) | -77*
CC(C)c1cc(N2CCOC(C(F)(F)F)C2)nc(C(F)(F)F)n1 (stereo not drawn) | -81*
SMILES | Tg IFNy HTS
CN(C)Cc1nnc(SCC(=O)O)n1-c1ccccc1C(F)(F)F | -40
CO[C@H]1CC[C@@H]2[C@@H]1OCCN2C(=O)c1cn2cc(Cl)ccc2n1 | 11
O=c1[nH]nc(Cn2cccn2)n1Cc1ccccc1 | 6
Cc1ccc(C2c3[nH]c4ccccc4c3CCN2C(=O)CCc2ccccc2)cc1 (stereo not drawn) | -80*
CCC(c1ccc(F)cc1)n1cc(C(=O)Nc2nc(-c3ccccn3)cs2)nn1 (stereo not drawn) | -97*
CN(CC(=O)Nc1cccnc1)S(=O)(=O)c1ccc(Cl)cc1 | -53
CN(C)CC1(O)CCCN(C(=O)c2cnc3ccccn3c2=O)C1 (stereo not drawn) | 5
CCC(C)NCCOc1ccc(C(C)(C)c2ccccc2)cc1 (stereo not drawn) | -7
O=C(/C=C\n1cnc(-c2cc(C(F)(F)F)cc(C(F)(F)F)c2)n1)NNc1cnccn1 | -69
O=C(CSC12CC3CC(CC(C3)C1)C2)N1CCn2cncc2C1 | -12
CCCN1C(=O)CCc2cc(NC(=O)c3cc(F)cc(F)c3)ccc21 | -52
CCC(C)NC(=O)c1nc(-c2cccc(F)c2)n2c1CCCCC2 (stereo not drawn) | -98*
Cc1nc(CN2C(=O)CC[C@@H]3[C@@H]2CCN3Cc2ccco2)cs1 | 1
O=C(c1ccoc1)N1CCC2(CC1)CC(Oc1cccnc1)CO2 (stereo not drawn) | -1
Cc1nsc(NC(=O)NC2CCN(Cc3ccccc3Cl)CC2)n1 | -6
CSc1ccc(C2c3[nH]c4ccccc4c3CCN2C(=O)Cc2cccs2)cc1 (stereo not drawn) | -69
CC(C)(O)C#Cc1ccc(C(=O)NCC2(c3ccccc3)CCOCC2)o1 | 75
CC(=O)N[C@@H](CSC/C=C(\C)CC/C=C(\C)CCC=C(C)C)C(=O)O | -22
C[C@]12CC[C@H](O)CC1=CCC1C2CC[C@]2(C)C(n3cnc4ccccc43)=CCC12 (stereo partly drawn) | -63
COc1ccc2c(c1OC)OC[C@@H](c1ccc(OC)c(OC)c1OC)C2 | 0
C=CCOC[C@H]1CCC2C(CCN2C(=O)c2ccc3[nH]ccc3c2)O1 (stereo partly drawn) | -8
CCC(C(=O)N1CCC(C)(C(=O)NCc2cc(OC)cc(OC)c2)CC1)c1ccccc1 (stereo not drawn) | -10
CC1CCN(S(=O)(=O)c2ccc3c(c2)CCC(=O)N3CC(=O)Nc2ccccc2)CC1 | -2
CS(=O)(=O)N[C@@H]1CCN(CC2CC2)[C@@H]1Cc1cccnc1 | 5
CN(C)c1cncc(-c2cccc(-n3cccn3)c2)n1 | 190
